# Screening data from PubChem BioAssay.
# Rows were chosen to be rich in hits. Some 2.3% of all compounds tested hit in one or more screens of this group.
# pPAFAH FP inh: pPAFAH enzyme inhibitors, primary screen, biochemical, fluorescence polarization, human; Platelet-activating factor acetylhydrolase (Homo sapiens), Q13093; recombinant pPAFAH, FP-rhodamine probe fluorescence polarization; hit rate 1.5% among 330,000; inhibition, % at 3.39 µM;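 active = inhibition above the mean inhibition across the screen plus 3 SD, cut at about 25% in these data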;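 also: inhibitors block binding of the rhodamine activity-based probe so polarization drops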
# GSTO1 inh: inhibitors of recombinant GSTO1, primary screen, counter-screen for RBBP9 inhibitor project, biochemical, fluorescence polarization. activity-based probe fluorescence polarization. inhibition, % at 5.96 µM. AID 1974, 2009. Glutathione S-transferase omega-1 (Homo sapiens), P78417. hit rate 1.1% among 300,000;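 active = inhibition above the campaign mean inhibition plus 3 SD, cut at about 35% in these data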
# Target sequence (P78417 whole entry, looked up): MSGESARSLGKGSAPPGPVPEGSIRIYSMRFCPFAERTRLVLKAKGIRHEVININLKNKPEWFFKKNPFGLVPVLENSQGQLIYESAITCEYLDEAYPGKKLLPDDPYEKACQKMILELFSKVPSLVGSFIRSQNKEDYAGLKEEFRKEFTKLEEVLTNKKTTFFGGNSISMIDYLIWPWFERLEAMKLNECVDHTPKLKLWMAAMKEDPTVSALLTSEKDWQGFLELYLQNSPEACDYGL
# PAD4 inh: human PAD4 inhibitors, primary screen, biochemical, fluorescence polarization, 1536-well format. recombinant PAD4, RCA probe fluorescence polarization. inhibition, % at 6.36 µM. hit rate 0.41% among 330,000. AID 485272, 2010;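 active = percent inhibition above a cutoff equal to the mean of all tested compounds plus 3 SD, cut at about 15% in these data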
# Fam108B counter: mouse Fam108B serine hydrolase inhibitors, primary screen, counter-screen for RBBP9 inhibitor project, biochemical, fluorescence polarization; hit rate 0.33% among 300,000; recombinant Fam108B, FP-Rh probe fluorescence polarization; inhibition, % at 9.51 µM;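 active = inhibition above the screen mean inhibition plus 3 SD, computed separately per campaign, cut at about 18% in these data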;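 also: inhibitors lower polarization as less probe binds the enzyme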
# PME-1 inh: PME-1 inhibitors via competitive probe labeling, primary screen, biochemical, fluorescence polarization, FP-Rh probe, HTS; recombinant PME-1; inhibition, % at 5.9 µM; hit rate 0.53% among 320,000;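 active = inhibition above the campaign mean of all compounds plus 3 SD, cut at about 26% in these data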;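 also: competitive labeling of PME-1 active site by serine hydrolase directed probe; inhibitors block probe labeling so polarization falls and inhibition rises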
# Target sequence (Q9Y570 whole entry, looked up): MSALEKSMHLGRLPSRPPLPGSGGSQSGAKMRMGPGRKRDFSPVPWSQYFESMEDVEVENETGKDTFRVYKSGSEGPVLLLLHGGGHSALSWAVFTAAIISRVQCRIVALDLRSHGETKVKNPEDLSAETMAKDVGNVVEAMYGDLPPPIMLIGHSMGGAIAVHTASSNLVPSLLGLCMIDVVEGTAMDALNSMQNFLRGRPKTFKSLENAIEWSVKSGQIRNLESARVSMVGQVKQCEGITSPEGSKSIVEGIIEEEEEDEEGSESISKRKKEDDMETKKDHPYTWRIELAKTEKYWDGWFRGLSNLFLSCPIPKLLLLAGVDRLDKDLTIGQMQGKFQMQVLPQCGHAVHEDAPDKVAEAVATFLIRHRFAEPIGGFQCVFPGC
# PAD4 confirm: human PAD4 inhibitors, confirmation, biochemical, fluorescence polarization | inhibition, % at 6.36 µM | shares compounds with PAD4 inh | recombinant PAD4, RCA probe fluorescence polarization | hit rate 28% among 1,200 | AID 488796, 2010;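 active = mean inhibition across replicates above the hit cutoff set by the earlier primary screen, cut at about 15% in these data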;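 also: inhibitors block active-site labeling by the probe so polarization falls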
# A number is an active result; n = inactive; x = no result given; ! = not confirmed by another sample.
SMILES,pPAFAH FP inh,GSTO1 inh,PAD4 inh,Fam108B counter,PME-1 inh,PAD4 confirm
CC(=O)Nc1ccc(C(=O)OCC(=O)c2cccc([N+](=O)[O-])c2)cc1,n,n,n,n,n,x
CCOC(=O)Cc1cc(=O)[nH]c(Nc2nc3ccccc3o2)n1,n,n,n,n,n,x
Cn1c(-c2ccccc2)cnc1SCC(=O)N1CCCc2ccccc21,n,n,n,n,n,x
C[C@H]1CN([C@@H](C)CO)C(=O)c2cccc(NS(=O)(=O)c3cn(C)cn3)c2O[C@H]1CN(C)S(C)(=O)=O,n,x,n,x,x,x
CCc1cccc(NC(=O)CCS(=O)(=O)c2ccc(Br)cc2)c1,n,n,n,n,n,x
Cc1ccc(S(=O)(=O)/N=C(/Sc2ccccc2C(=O)O)c2ccccc2)cc1,n,n,17.6,n,n,24.7
CC1(C)Cc2c(c(-c3ccco3)[nH]c(=O)c2C#N)CS1,n,n,26,n,n,n
c1ccc2oc(C3=NNC(=NC4CC4)SC3)cc2c1,n,n,21,n,n,n
CN(C)C(=O)CCc1ccc2c3c([nH]c2c1)[C@]1(C)[C@@H](C(=O)N2CCOCC2)C[C@H](CC(=O)NC(C)(C)C)C(=O)N1CC3,n,x,n,x,x,x
CS(=O)(=O)c1ccccc1-c1nnc(NC(=O)c2ccc3ncsc3c2)o1,n,n,22,n,n,n
O=C(N[C@H]1C/C=C\C[C@H](CC(=O)N(CCO)Cc2ccccc2)C(=O)N[C@@H](c2ccccc2)COC1=O)OCC1c2ccccc2-c2ccccc21,n,x,n,x,x,x
COc1ccc(CCN(C)C(=O)c2cccc(S(=O)(=O)NCc3ccccc3)c2)cc1OC,n,n,n,n,n,x
c1cc2c(cc1C1=NNC(=NC3CC3)SC1)OCCO2,n,n,41,n,n,n
CC1=NN(c2ccc(C)c(C)c2)C(=O)/C1=C/c1ccc2c(c1)n(C)c(=O)n2C,n,37.2,47.5,n,n,n
CCOc1ccccc1NC(=O)Nc1ccc2c(c1)OCO2,n,n,n,n,n,x
O=C(Nc1ccc(S(=O)(=O)Nc2ncccn2)cc1)c1ccc2ncsc2c1,n,n,17.9,n,n,n
CCNC(=S)NNC(=O)c1csc(C)c1,n,n,92.7,n,n,n
Cc1n[nH]c(C)c1N1C(=O)c2cccc3c(N4CCCCCC4)ccc(c23)C1=O,n,n,38,n,n,27
COc1ccccc1N1CCN(C2CCCN(C(=O)CCc3c(C)noc3C)C2)CC1 (stereo unspecified),n,n,n,n,n,x
CN(c1ccc(C(=O)NCC2CCCO2)cc1)S(C)(=O)=O (stereo unspecified),n,n,15,n,n,n
CCOC(=O)c1c(C)[nH]c(C)c1C(=O)COC(=O)c1c(OC)cccc1OC,n,n,n,n,n,x
CCn1c(CSc2nc3ccccc3[nH]2)nc2cc(C(=O)O)ccc21,n,n,31.6,n,n,34.1
O=C(/C=C/Nc1ccc(Br)cn1)c1cccc(OC(F)F)c1,n,x,n,x,n,x
CC(C)(C)c1ccc(C(=O)NCCOc2ccccc2)cc1,n,n,18.3,n,n,n
Cc1cc(C)c2c(CN3CCCCC3)cc(=O)oc2c1,n,n,n,n,n,x
SMILES,pPAFAH FP inh,GSTO1 inh,PAD4 inh,Fam108B counter,PME-1 inh,PAD4 confirm
O=C(CNC1CCCCCC1)Nc1ccc(N2CCCC2)cc1,n,n,n,n,n,x
COc1ccc(C(=O)OCC(=O)NCC2CCCO2)cc1 (stereo unspecified),n,n,n,n,n,x
CCC(=O)Nc1ccc(-c2ccc(NC(=O)CC)c(OC)c2)cc1OC,n,n,n,n,n,x
CSc1ncccc1C(=O)Nc1cccc(S(=O)(=O)N(C)c2ccccc2)c1,n,x,n,x,n,x
CC(C)OCCCNC(=O)c1cccc2c1C(=O)c1ccc(Cl)cc1S2(=O)=O,n,x,n,x,n,x
Cc1ccc(COC(=O)c2nn(C)c(=O)c3ccccc23)cc1,n,n,25.3,n,n,n
COc1ccc(NC(=O)NC(C(F)(F)F)C(F)(F)F)cc1,n,n,15,n,n,n
CSCc1cccc(C(=O)OC(C)C(=O)Nc2c(C)n(C)n(-c3ccccc3)c2=O)c1 (stereo unspecified),n,x,24,x,n,n
CC(C)c1ccc(NC(=S)NNC(=O)c2cccs2)cc1,n,n,n,n,n,x
CCOc1nc2cnccc2n(CC(=O)Nc2cccc(C)c2C)c1=O,n,n,n,n,n,x
CC(=O)c1c(NCc2ccccc2)nc(=O)n(-c2ccccc2)c1C,n,n,n,n,n,x
O=C(O)c1[nH]c2ccccc2c1-c1ccccc1,n,n,104,n,n,n
O=C(Nc1ccc(Cl)cc1)Nc1ccccc1Sc1ncc([N+](=O)[O-])s1,n,n,21.9,n,n,n
CCSc1nc2ccccc2[nH]1,n,n,17.4!,n,n,n
CCCNC(=O)c1ccc2c(=O)c(O)c(-c3ccc(C)cc3)[nH]c2c1,n,n,n,n,n,x
Cc1cc(NC(=O)C(C)SCC(=O)OCc2ccc(Cl)cc2Cl)no1 (stereo unspecified),n,x,n,x,n,x
CC1=NN(c2ccc(C)cc2C)C(=O)C1C(c1cccc(O)c1)C1C(=O)N(c2ccc(C)cc2C)N=C1C (stereo unspecified),n,55.0,39.8,n,n,n
Cc1cc(O)ccc1N/C=C1\CCCC1=O,n,n,41.5,n,n,n
O=C(Cn1c2[n+](c3ccc(C(F)(F)F)cc31)CCCCC2)Nc1ccc(Br)cc1,n,n,n,n,n,x
COC(=O)c1cc(NC(=O)CC2C(=O)NCCN2C(=O)c2ccccc2)cc(C(=O)OC)c1 (stereo unspecified),n,n,16,n,n,n
CCc1nnc(N/N=C/c2ccc(N3CCC(C)CC3)c([N+](=O)[O-])c2)n1N,n,n,29.2,n,n,n
Cc1ccc(-c2nn(-c3ccccc3)cc2C=O)o1,n,n,17,n,n,n
Cc1ccc(C2=NN=C(NC(=O)CSc3nncn3C)SC2)cc1,n,n,67.1,n,n,61.6
COc1cccc(-c2noc(-c3ccc(Cl)nc3)n2)c1,n,n,n,n,n,x
C/C(=C\C(=O)c1ccccc1)Nc1ccc(N2CCOCC2)cc1,n,n,20.1,n,n,n
COc1ccc(N2CCN(c3ncnc4scc(-c5ccc(C)cc5)c34)CC2)cc1,n,n,n,n,n,x
O=C(O)/C=C/c1ccc(S(=O)(=O)NCc2ccco2)cc1,n,n,n,n,n,x
O=C(/C=C/c1cccc(Br)c1)N1CCN(c2ccccn2)CC1,n,n,n,n,n,x
Cc1ccccc1CSc1nc(C(C)(C)C)cc(=O)[nH]1,n,n,n,n,n,x
